# Test system: PIM2
# Conditions: concentration: 1 μM, replicates: in singlicate; n = 1
# 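Note: KINOMEscan kinase panel screen.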
row,Structure (SMILES),%Inh [%]
1,c1ccc(-c2ccnc3[nH]ccc23)cc1 [SB-693578],0
2,O=C(Nc1n[nH]c2nc(-c3cccs3)c(Br)cc12)C1CCCC1 [SB-743341],0
3,CN1c2ccc(-c3ccc(C(N)=O)cc3)cc2-c2[nH]ncc2S1(=O)=O,0
4,Fc1ccc(-c2nc3n(c2-c2ccncc2)CCS3)cc1 [GI98581],0
5,CCc1ccc(-c2ccc3c(c2)-c2n[nH]cc2S(=O)(=O)N3C)cc1,0
6,COC(=O)c1cccc(NC(=O)NC2CCN(c3ccnc(Nc4ccc(F)cc4)n3)C2)c1 (centres unmarked) [GSK1379725],0
7,COc1cccc(CNC(=O)NC2CCN(c3ccnc(Nc4ccc(F)cc4)n3)C2)c1 (centres unmarked) [GSK1379723],0
8,CNc1cc(-c2ccc3c(N)n[nH]c3c2)nc(N)n1 [GSK2224810],0
9,Cc1ccc(NC(=O)Nc2ccccc2F)cc1-c1ccc(C(=O)Nc2ccncc2)cc1 [GSK1398477],0
10,CS(=O)(=O)Cc1ccc(Nc2nccc(-c3c(-c4cccc(NC(=O)C5CCCCC5)c4)nn4ncccc34)n2)cc1 [GSK350559],10
11,Cc1cccc2c(-c3ccncn3)c(-c3ccc(F)cc3)nn12 [GW515532],0
12,Cc1ccc(NC(=O)c2ccc(Cl)cc2)cc1-c1ccc(C(=O)Nc2ccncc2)cc1 [GSK1398467],0
13,COc1ccc(CSc2nnc(-c3ccc4c(c3)CCO4)o2)cc1,0
14,Cc1ccccc1-c1cc(-c2c[nH]nc2-c2ccccn2)ccn1 [GW680061],0
15,COC(=O)C(Cc1ccccc1)NC(=O)NC1CCN(c2ccnc(Nc3ccc(F)cc3)n2)C1 (centres unmarked) [GSK1379714],0
16,COc1ccc2cc(-c3nc(-c4ccccc4C(C)C)[nH]c3-c3ccncc3)ccc2c1 [SB-660566],0
17,Nc1cccc(-c2ccc3c(N)n[nH]c3c2)n1 [GSK2192730],0
18,O=C1NC(=O)C(c2ccc(Cl)cc2)=C1Nc1ccc(O)cc1 [SB-340867],3
19,CCn1c(-c2c(N)noc2C)nc2cnccc21 [SB-737856],0

row,Structure (SMILES),%Inh [%]
1,COC(=O)c1cccc(NC(=O)NC2CCN(c3ccnc(Nc4ccc(OC)cc4)n3)C2)c1 (centres unmarked) [GSK1379746],0
2,Cc1ccc(NC(=O)Nc2ccc(Cl)cc2)cc1-c1ccc(C(=O)Nc2ccncc2)cc1 [GSK1398472],0
3,COc1ccc(Nc2nccc(N3CCC(NC(=O)c4cc5ccccc5s4)C3)n2)cc1 (centres unmarked) [GSK1379738],0
4,CC(=O)c1cccc(NC(=O)NC2CCN(c3ccnc(Nc4ccc(F)cc4)n3)C2)c1 (centres unmarked) [GSK1379710],0
5,Cc1ccccc1Cn1ccn2c(=O)cc(N3CCOCC3)nc12 [GSK2269905],0
6,CS(=O)(=O)CCNCc1nc(-c2ccc3ncnc(Nc4ccc5c(cnn5Cc5ccccc5)c4)c3c2)cs1.Cl.Cl [GW569716],0
7,O=C1NC(=O)C(c2ccc(Cl)cc2)=C1Nc1cccc(Cl)c1 [SB-317651],0
8,Cc1ccc(-c2nc(Nc3ccncc3)c3ccccc3n2)s1 [GSK189015],0
9,Cc1ccc(NC(=O)Nc2ccc(Cl)c(C(F)(F)F)c2)cc1-c1ccc(C(=O)Nc2ccncc2)cc1 [GSK1398470],1
10,Cn1cncc1-c1cc2c(Nc3ccc(OCc4ccccc4)cc3)ncnc2cn1 [GW281179],0
11,COc1ccc(CSc2nnc(-c3ccc4ncsc4c3)o2)cc1C(F)(F)F,0
12,O=C(Nc1n[nH]c2cc(-c3ccsc3)ccc12)C1CC1 [SB-732932],0
13,O=C(Nc1n[nH]c2nc(-c3cccs3)c(Br)cc12)C1CC1 [SB-735297],0
14,CNCc1ccc2nc(NC(=O)c3ccc(C(C)(C)C)cc3)cn2c1,9
15,Cc1c(Cn2c(C)c(C)n3c(=O)cc(N4CCOCC4)nc23)cccc1C(F)(F)F [GSK2328680],0
16,CC(C)c1ccc(O)cc1Nc1ccnc2ccc(C(F)(F)F)cc12 [GW482059],0
17,CSc1ccc(-c2nc3n(c2-c2ccncc2)CCC3)cc1 [SKF-105561],0
18,O=c1cc(N2CCOCC2)nc2n(Cc3ccccc3F)ccn12 [GSK2297428],0

# Test system: PIM3
# Conditions: concentration: 1 μM, replicates: in singlicate; n = 1
row,Structure (SMILES),%Inh [%]
1,c1ccc(-c2ccnc3[nH]ccc23)cc1 [SB-693578],0
2,O=C(Nc1n[nH]c2nc(-c3cccs3)c(Br)cc12)C1CCCC1 [SB-743341],0
3,CN1c2ccc(-c3ccc(C(N)=O)cc3)cc2-c2[nH]ncc2S1(=O)=O,13
4,Fc1ccc(-c2nc3n(c2-c2ccncc2)CCS3)cc1 [GI98581],0
5,CCc1ccc(-c2ccc3c(c2)-c2n[nH]cc2S(=O)(=O)N3C)cc1,18
6,COC(=O)c1cccc(NC(=O)NC2CCN(c3ccnc(Nc4ccc(F)cc4)n3)C2)c1 (centres unmarked) [GSK1379725],0
7,COc1cccc(CNC(=O)NC2CCN(c3ccnc(Nc4ccc(F)cc4)n3)C2)c1 (centres unmarked) [GSK1379723],0
8,CNc1cc(-c2ccc3c(N)n[nH]c3c2)nc(N)n1 [GSK2224810],0
9,Cc1ccc(NC(=O)Nc2ccccc2F)cc1-c1ccc(C(=O)Nc2ccncc2)cc1 [GSK1398477],0
10,CS(=O)(=O)Cc1ccc(Nc2nccc(-c3c(-c4cccc(NC(=O)C5CCCCC5)c4)nn4ncccc34)n2)cc1 [GSK350559],17
11,Cc1cccc2c(-c3ccncn3)c(-c3ccc(F)cc3)nn12 [GW515532],0
12,Cc1ccc(NC(=O)c2ccc(Cl)cc2)cc1-c1ccc(C(=O)Nc2ccncc2)cc1 [GSK1398467],0
13,COc1ccc(CSc2nnc(-c3ccc4c(c3)CCO4)o2)cc1,0
14,Cc1ccccc1-c1cc(-c2c[nH]nc2-c2ccccn2)ccn1 [GW680061],0
15,COC(=O)C(Cc1ccccc1)NC(=O)NC1CCN(c2ccnc(Nc3ccc(F)cc3)n2)C1 (centres unmarked) [GSK1379714],0
16,COc1ccc2cc(-c3nc(-c4ccccc4C(C)C)[nH]c3-c3ccncc3)ccc2c1 [SB-660566],0
17,Nc1cccc(-c2ccc3c(N)n[nH]c3c2)n1 [GSK2192730],13
18,O=C1NC(=O)C(c2ccc(Cl)cc2)=C1Nc1ccc(O)cc1 [SB-340867],0
19,CCn1c(-c2c(N)noc2C)nc2cnccc21 [SB-737856],0

row,Structure (SMILES),%Inh [%]
1,COC(=O)c1cccc(NC(=O)NC2CCN(c3ccnc(Nc4ccc(OC)cc4)n3)C2)c1 (centres unmarked) [GSK1379746],0
2,Cc1ccc(NC(=O)Nc2ccc(Cl)cc2)cc1-c1ccc(C(=O)Nc2ccncc2)cc1 [GSK1398472],0
3,COc1ccc(Nc2nccc(N3CCC(NC(=O)c4cc5ccccc5s4)C3)n2)cc1 (centres unmarked) [GSK1379738],21
4,CC(=O)c1cccc(NC(=O)NC2CCN(c3ccnc(Nc4ccc(F)cc4)n3)C2)c1 (centres unmarked) [GSK1379710],4
5,Cc1ccccc1Cn1ccn2c(=O)cc(N3CCOCC3)nc12 [GSK2269905],0
6,CS(=O)(=O)CCNCc1nc(-c2ccc3ncnc(Nc4ccc5c(cnn5Cc5ccccc5)c4)c3c2)cs1.Cl.Cl [GW569716],0
7,O=C1NC(=O)C(c2ccc(Cl)cc2)=C1Nc1cccc(Cl)c1 [SB-317651],2
8,Cc1ccc(-c2nc(Nc3ccncc3)c3ccccc3n2)s1 [GSK189015],12
9,Cc1ccc(NC(=O)Nc2ccc(Cl)c(C(F)(F)F)c2)cc1-c1ccc(C(=O)Nc2ccncc2)cc1 [GSK1398470],21
10,Cn1cncc1-c1cc2c(Nc3ccc(OCc4ccccc4)cc3)ncnc2cn1 [GW281179],0
11,COc1ccc(CSc2nnc(-c3ccc4ncsc4c3)o2)cc1C(F)(F)F,10
12,O=C(Nc1n[nH]c2cc(-c3ccsc3)ccc12)C1CC1 [SB-732932],11
13,O=C(Nc1n[nH]c2nc(-c3cccs3)c(Br)cc12)C1CC1 [SB-735297],0
14,CNCc1ccc2nc(NC(=O)c3ccc(C(C)(C)C)cc3)cn2c1,23
15,Cc1c(Cn2c(C)c(C)n3c(=O)cc(N4CCOCC4)nc23)cccc1C(F)(F)F [GSK2328680],0
16,CC(C)c1ccc(O)cc1Nc1ccnc2ccc(C(F)(F)F)cc12 [GW482059],0
17,CSc1ccc(-c2nc3n(c2-c2ccncc2)CCC3)cc1 [SKF-105561],1
18,O=c1cc(N2CCOCC2)nc2n(Cc3ccccc3F)ccn12 [GSK2297428],0

# From paper PMC5540273 (PLoS ONE, 2017)
